Many of the other results were omitted from the sample, so hits are more common in it than they were.
Tgondii IFNg: blocks Toxoplasma gondii growth in the presence of IFN-gamma. Toxoplasma gondii growth in IFN-gamma-treated host cells; hits give low values. activity change, negative = inhibition, % (no concentration beside the values). 69,000 tested, 3.8% active. AID 1259416; in the data active means activity change below about -70%, passing the limit was not always enough;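 further: host cells are HeLa cells infected with Toxoplasma gondii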
Numbers stand for hits; – = inactive; ! = not confirmed by another sample.

SMILES | Tgondii IFNg
CCC(C(=O)N1CCC2(CC1)Nc1cc(OC)ccc1-n1cccc12)c1ccccc1 (centres undefined) | –
CCc1ccc(NC(=O)Cn2c(=O)cc(C(=O)NC)c3ccccc32)cc1 | –
Cc1c(-c2ccccc2)n(CC(O)CN)c2ccccc12 (centres undefined) | –
O=C(c1cncc(-c2ccnc3[nH]ccc23)n1)N1CCCCC1 | –
O=C(C1CCN(c2cncnc2N2CCOCC2)CC1)N1CCC(N2CCCCC2)CC1 | –
O=C(NCCc1cccc(F)c1)c1ccc(CSc2ncccn2)o1 | –
COc1ccc(CSc2nc(C)cc(C)c2C#N)cc1 | –
Cc1ccc(C(=O)Nc2c(C(=O)NCc3cccnc3)[nH]c3ccc(C)cc23)cc1 | –
CCn1ccc2cc(S(=O)(=O)N3CCC(C(=O)NCCCN4CCCC4)CC3)ccc21 | –
O=C1CC2(CCN(Cc3ccc(F)cc3)C2)CN1c1ccc2c(c1)OCO2 (centres undefined) | –
N#Cc1cnc(SCc2cc(=O)[nH]c3ccccc23)nc1N | -101
CS(=O)(=O)c1ccc(C(O)[C@H](CF)NC(=O)C(Cl)Cl)cc1 (some centres undefined) | -77.6!
CCS(=O)(=O)N1C[C@H]2CN(c3cnn(C)c3)C(=O)[C@H]2C1 | –
O=C(Nc1cc(Cl)ccc1O)c1ccccc1CN1CCOCC1 | –
CCOC(=O)N1CCC(NC(=O)c2oc3ccc4c(c3c2C)C(O)CC2(CCCCC2)O4)CC1 (centres undefined) | -95.3
COc1ccc(S(=O)(=O)Nc2ccc3c(c2)C(=O)N([C@@H](C)CO)C[C@@H](C)[C@@H](CN(C)Cc2ccc(C(F)(F)F)cc2)OCCCC[C@H](C)O3)cc1 | -120.3
CCOC(=O)c1ccc(NC(=O)C2=C(C)C(=O)OC23CCN(CC)CC3)cc1 | –
Nc1ncnc(SCc2c(Cl)cccc2Cl)n1 | -81
COCC(=O)N1CCn2c(CNC(=O)c3cccn3C)cnc2C1 | –
Cc1noc(CN2CCOc3c(O)cc(-c4ccc(C)s4)cc3C2)n1 | –
CC1(C)C2CC[C@]3(C)[C@H](C(=O)C=C4[C@@H]5C[C@@](C)(C(=O)O)CC[C@]5(C)CC[C@]43C)[C@@]2(C)CC[C@@H]1OC(=O)CCC(=O)O (some centres undefined) | –
CCS(=O)(=O)N1CCCc2c(-c3cccnc3)nn(C)c2C1 | –
Cc1cccc(S(=O)(=O)N2CCc3c(CNc4ncccn4)nn(C)c3C2)c1 | –
COc1ccc(S(=O)(=O)Nc2ccc3c(c2)C(=O)N([C@@H](C)CO)C[C@@H](C)[C@@H](CN(C)S(=O)(=O)c2ccc(Cl)cc2)OCCCC[C@H](C)O3)cc1 | -128
Cn1cccc1C(=O)N1CCc2c(CN3CCCC3)n[nH]c2C1 | –
SMILES | Tgondii IFNg
CC(C)N(C)Cc1cnc2n1CCN(Cc1nccs1)CC2 | –
Cc1ccccc1-c1nccn1CCc1n[nH]c2c1CCCC2 | –
C[C@@H]1CN([C@@H](C)CO)C(=O)c2c(c3ccccc3n2C)-c2ccccc2CO[C@@H]1CN(C)C(=O)[C@@H](Cc1ccccc1)N(C)C | –
Cc1ccc2oc(CN3CCOC(CN)C3)c(C)c2c1 (centres undefined) | –
CCCc1cc(CNC(=O)c2cnc(C)nc2C)on1 | –
Cc1cc(Nc2cc(C)on2)nc(C2CCN(C(=O)CN)C2)n1 (centres undefined) | –
COC(=O)c1c(NCc2ccc(F)cc2F)c2cc(F)ccc2[nH]c1=O | –
CCc1ccccc1NC(=O)N1CCC2(CC1)Nc1cc(OC)ccc1-n1cccc12 | –
Cn1nc(CNc2ncccn2)c2c1CNCC2 | –
COc1ccccc1-c1noc(C2CCCN2C(=O)Cc2c[nH]c3ccccc23)n1 (centres undefined) | –
O=c1c2ccccc2nc(SCCN2CCOCC2)n1C1CCCCC1 | –
Cc1cc(C)n(CCNC(=O)c2n[nH]c3c2CCC3)c(=O)n1 | –
COc1cc(OC)cc(C(=O)N2CCC3(CC2)Nc2ccc(Cl)cc2-n2cccc23)c1 | –
Cc1ccc(S(=O)(=O)Nc2ccc3c(c2)C(=O)N([C@H](C)CO)C[C@H](C)[C@@H](CN(C)Cc2ccc(C(F)(F)F)cc2)O3)cc1 | –
COc1ccc(CC(=O)N2CCc3c([nH]c4ccccc34)C2c2ccc(SC)cc2)cc1 (centres undefined) | –
Cc1ccc(NC(=O)C(=O)N(C)C(C)Cc2ccccn2)c(C)c1 (centres undefined) | –
CC(C)n1cnc2c(-c3cccnc3)nc(C3CCN(Cc4ccccn4)CC3)cc21 | –
Cc1nnc(-c2ccc(C(C)N3CCCCC3)cc2)s1 (centres undefined) | –
CC1CCN(S(=O)(=O)c2ccc3c(ccc(=O)n3CC(=O)NC3CC3)c2)CC1 | –
COc1ccc2c(c1)c(=O)oc1cc3occ(C(C)(C)C)c3cc12 | –
Clc1ccc(-n2ncc3c(NC4CCCCCCCCCCC4)ncnc32)cc1 | –
Cc1ccccc1NC(=O)c1ccc2ccc(N3CCN(C)CC3)n2c1 | –
Cc1cc(N2CCN(C(=O)c3cccc4c(C)c(C)[nH]c34)CC2)nc(C)n1 | –
CN(C)C(=O)c1ccc2ncnc(N3CCCCC3)c2c1 | –
COc1ccc(-c2nc(-c3ccncc3)[nH]c(=O)n2)cc1 | –
SMILES | Tgondii IFNg
COc1cc2c(cc1C1CC(=O)Nc3[nH]ncc31)CCC2 (centres undefined) | –
CC1CCc2nc(NC(=O)Cn3cc(NC(=O)c4ccccn4)cn3)sc2C1 (centres undefined) | –
COc1c(C)cc(-c2csc(C(N)=O)c2)cc1C | -71.6
Cc1ccc(NC(=O)CN2C(=O)CCc3cc(S(=O)(=O)N4CCCCC4C)ccc32)cc1F (centres undefined) | –
O=C(NC1CCSC1=O)c1sc2ccccc2c1Cl (centres undefined) | –
Cn1ccc2ccc(CCC(=O)N3CCCC3)cc21 | –
O=C(c1ccc(F)cc1)N1C[C@H](OCc2cccnc2)[C@@H]2COC[C@@H]21 | –
CNC(=O)COC1COC2(CCN(c3ccc(C)nn3)CC2)C1 (centres undefined) | –
O=C(Cn1ncc2c(N3CCCCCC3)ncnc21)NCc1ccc(Br)cc1 | -93
O=C(NC1CC2(CCNCC2)c2ccccc21)C1CC1 (centres undefined) | –
O=C(c1ccco1)N1CCc2c([nH]c3ccccc23)C1c1ccc(Cl)cc1 (centres undefined) | -87.6
Cc1ccc(S(=O)(=O)Nc2ccc3c(c2)C(=O)N([C@H](C)CO)C[C@@H](C)[C@@H](CN(C)Cc2ccc(C(F)(F)F)cc2)O3)cc1 | –
CCCN1C(=O)CCc2cc(NC(=O)c3ccsc3)ccc21 | –
Cc1ccc(-c2nc(Cn3nnc(C(=O)Nc4ccccc4C)c3C)c(C)o2)cc1 | -88
Cn1nc(C(C)(C)C)cc1C(=O)Nc1c(-c2ccccc2)c(C(F)(F)F)nn1C | -95.4
CN(Cc1ccccn1)C(=O)C1=NOC2(CCN(S(=O)(=O)c3ccc(F)cc3)C2)C1 (centres undefined) | -80
CC(=O)[C@H]1CC[C@H]2[C@@H]3CCC4=CC(=O)CC[C@]4(C)[C@H]3[C@H](O)C[C@]12C | –
CCC(=O)N1C[C@@H]2CN(c3ncccn3)CC[C@H]2C1 | –
COc1ccc2cc(C(=O)C3CCCN(C(=O)CCc4c(C)nn(C)c4C)C3)ccc2c1 (centres undefined) | –
C=C[C@H]1CN2CC[C@H]1C[C@@H]2[C@@H](O)c1ccnc2ccc(OC)cc12 | -88!
Cn1nc(-c2cccnc2)cc1CN1CCN(C(=O)c2cc3c(s2)CCCC3)CC1 | –
Cc1cccc(-n2cc(-c3ccnc(NC(C)Cc4ccncc4)n3)cn2)c1 (centres undefined) | –
CCS(=O)(=O)N1CCC(C(=O)NCCc2csc(-c3ccccc3)n2)CC1 | –
CNC(=O)Cn1nc(C(=O)N2CCOC(c3ccc(Cl)cc3)C2)cc1C (centres undefined) | –
CN(CCc1ccccc1)Cc1c([C@H]2CCCO2)[nH]c2ncccc12 | –
SMILES | Tgondii IFNg
CCN1C(=O)CCc2cc(C(=O)N3CCCCC3)ccc21 | –
Cc1nc(-c2ccc(S(C)(=O)=O)cc2)cc(C2CCNCC2)n1 | –
C[C@@H](Cn1nnc2ccccc21)NC(=O)c1ccc2c(c1)OCO2 | –
Cc1cc(C)n(-c2ncnc3c2nnn3Cc2ccccc2Cl)n1 | –
Oc1c(I)cc(I)c2cccnc12 | -76.1!
COc1ccc2[nH]c3c(c2c1)CCN(C(=O)c1ccc(C)cc1)C31C(=O)Nc2ccccc21 (centres undefined) | -97
Cc1cccc(CN(Cc2ccccc2)C(=O)c2cnc3scc(C)n3c2=O)n1 | –

Screening data: PubChem, Broad Institute
